# Test results published in the supplement of paper PMC3342239.
# Structures can show the parent of a compound that is named as a salt.
# Tested on: Saccharomyces cerevisiae
# Assay: fraction of cells in G1 phase (DNA content, flow cytometry); higher = more cells with unreplicated DNA (G1 delay)
# Settings: temperature: 30 C; YPD; JTY2953 pdr5 snq2 (sensitized); drug added to: cultures diluted from stationary phase; 6-7 h
# Outline: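 Library drugs were added to S. cerevisiae in YPD at 30°C, with fixation after 6–7 h for sensitized JTY2953 diluted 1∶200 from overnight and given a final 20 µg/ml, 6 h for dividing JTY2953, and 4.33 h for BY4741. Ethanol-fixed cells stained with SYTOX Green were read by flow cytometry, 10,000 events each. The G1 fraction is the ratio of the Dean-Jett-Fox G1 peak area to the G1 plus G2/M areas.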
row,SMILES,fraction of cells in G1 phase
1,CCCCCN(CCCCC)C(=O)C(CCC(=O)O)NC(=O)c1ccc(Cl)c(Cl)c1 (centres undefined) [Lorglumide] (43.5334 µM),0.482
2,CN/C(=N\c1ccc(C2=NNC(=O)CC2C)cc1)NC#N (centres undefined) [Siguazodan] (70.3425 µM),0.493
3,O=c1[nH]c(=O)n([C@H]2C[C@H](O)[C@@H](CO)O2)cc1F [Floxuridine] (81.2358 µM),0.514
4,C=C1C[C@H]2[C@@H]3C=C(C)C4=CC(=O)CC[C@]4(C)[C@H]3CC[C@]2(C)[C@@]1(OC(C)=O)C(C)=O [Melengestrol acetate] (50.4374 µM),0.569
5,C#C[C@]1(O)CC[C@H]2[C@@H]3CCC4=CC(=O)CC[C@@H]4[C@H]3CC[C@@]21CC [Levonorgestrel] (64.009 µM),0.509
6,CN1CCc2cccc3c2[C@H]1Cc1ccc(O)c(O)c1-3 [Apomorphine r (-)] (74.8137 µM),0.483
7,O=C(N[C@H](CO)[C@H](O)c1ccc([N+](=O)[O-])cc1)C(Cl)Cl [Chloramphenicol] (61.8937 µM),0.482
8,CNS(=O)(=O)Cc1ccc2[nH]cc(CCN(C)C)c2c1 [Sumatriptan Succinate] (48.368 µM),0.457
9,Nc1ccn([C@@H]2O[C@H](CO)[C@@H](O)[C@@H]2O)c(=O)n1 [Cytarabine] (82.2297 µM),0.477
10,CCC1=C(C)CN(C(=O)NCCc2ccc(S(=O)(=O)NC(=O)N[C@H]3CC[C@H](C)CC3)cc2)C1=O [Glimepiride] (40.7642 µM),0.481
11,COc1ccccc1OCC(O)CO (centres undefined) [Guaifenesin] (100.898 µM),0.463
12,CCCCC[C@H](O)/C=C/[C@@H]1[C@@H](C/C=C\CCCC(=O)O)[C@@H](O)C[C@H]1O [Dinoprost] (56.4189 µM),0.523
13,CCCCNc1cc(C(=O)O)cc(S(N)(=O)=O)c1Oc1ccccc1 [Bumetanide] (54.8812 µM),0.566
14,CCCc1nn(C)c2c(=O)[nH]c(-c3cc(S(=O)(=O)N4CCN(C)CC4)ccc3OCC)nc12 [Sildenafil] (42.142 µM),0.503
15,N=C(N)NC(=O)c1nc(Cl)c(N)nc1N [Amiloride] (75.1597 µM),0.516
16,N=c1nc(N2CCCCC2)cc(N)n1O [Minoxidil] (95.5782 µM),0.522
17,COc1ccc(C2CNC(=O)C2)cc1OC1CCCC1 (centres undefined) [Rolipram] (72.6347 µM),0.497
18,C[C@]12C[C@H](O)[C@H]3[C@@H](CCC4=CC(=O)CC[C@@]43C)[C@@H]1CC[C@@H]2C(=O)CO [Corticosterone] (57.7249 µM),0.512
19,COC(=O)c1ccc(=O)c2nc3c(=CO)c(O)cc(=O)c3[nH]c12 [Lomofungin] (63.6422 µM),0.495
20,N=C(N)c1ccc(OCCCCCOc2ccc(C(=N)N)cc2)cc1 [Pentamidine] (58.7494 µM),0.521

row,SMILES,fraction of cells in G1 phase
1,C=C1CC[C@H](O)C/C1=C/C=C1\CCC[C@]2(C)[C@@H]([C@H](C)CCCC(C)(C)O)CC[C@@H]12 [Calcifediol] (49.9188 µM),0.545
2,NC[C@H]1CC[C@H](C(=O)O)CC1 [Tranexamic acid] (127.226 µM),0.504
3,CC(C(=O)O)c1cccc(C(=O)c2ccccc2)c1 (centres undefined) [Ketoprofen+D153] (78.6509 µM),0.495
4,CC[C@]1(O)C[C@@H]2CN(CCc3c([nH]c4ccccc34)[C@@](C(=O)OC)(c3cc4c(cc3OC)N(C)[C@H]3[C@@](O)(C(N)=O)[C@H](O)[C@]5(CC)C=CCN6CC[C@]43[C@@H]65)C2)C1 [Vindesine] (26.5271 µM),0.478
5,Clc1cccc(Cl)c1NC1=NCCN1 [Clonidine HCl] (75.0469 µM),0.504
6,NC(=O)N1c2ccccc2C=Cc2ccccc21 [Carbamazepine] (84.6469 µM),0.483
7,CC=CC(=O)N(CC)c1ccccc1C [Crotamiton] (98.3833 µM),0.503
8,CCN1CCN(C(=O)N[C@@H](C(=O)N[C@@H]2C(=O)N3[C@@H]2SC(C)(C)[C@@H]3C(=O)O)c2ccccc2)C(=O)C1=O [Piperacillin] (38.6425 µM),0.462
9,C#C[C@]1(O)CC[C@H]2[C@@H]3[C@H](C)CC4=C(CCC(=O)C4)[C@H]3CC[C@@]21C [Tibolone] (64.009 µM),0.56
10,CO/N=C(\C(=O)N[C@@H]1C(=O)N2C(C(=O)O)=C(COC(C)=O)CS[C@H]12)c1csc(N)n1 [Cefotaxime acid] (43.9106 µM),0.485
11,CN(CCOc1ccc(NS(C)(=O)=O)cc1)CCc1ccc(NS(C)(=O)=O)cc1 [Dofetilide] (45.2927 µM),0.551
12,Cc1cnc(C(=O)NCCc2ccc(S(=O)(=O)NC(=O)NC3CCCCC3)cc2)cn1 [Glipizide] (44.8889 µM),0.577
13,O=C(NCCNCC(O)COc1ccc(O)cc1)N1CCOCC1 (centres undefined) [Xamoterol hemifumarate] (58.9284 µM),0.518
14,C[C@@H]1CCC[C@H](C)N1NC(=O)c1ccc(Cl)c(S(N)(=O)=O)c1 [Clopamide] (57.8284 µM),0.525
15,COc1ccc2[nH]cc(CCNC(C)=O)c2c1 [Melatonin] (86.1012 µM),0.529
16,CC(C)[C@H]1CC[C@H](C(=O)N[C@H](Cc2ccccc2)C(=O)O)CC1 [nateglinide] (63.0056 µM),0.489
17,CC[C@@H]1C(=O)OC[C@@H]1Cc1cncn1C [Pilocarpine HCl] (96.0327 µM),0.526
18,CC1=Nc2ccc(Cl)cc2S(=O)(=O)N1 [Diazoxide] (86.7024 µM),0.516
19,N/C(=N\C(=O)c1nc(Cl)c(N)nc1N)NCc1ccccc1 [Benzamil HCl] (56.1482 µM),0.493
